Screens: PubChem BioAssay, several laboratories
CatB mix inh: inhibitors of human cathepsin B in compound mixtures. inhibition, %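 (ten-compound pools at 5 µM per compound and 50 µM total)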. Purified cathepsin B, AMC dipeptide fluorescence. P07858. AID 488. 0.06% of 62,000 active; in the data active = inhibition above about 22%, passing the limit was not always enough;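 note: 0% = enzyme without compound and 100% = no enzyme blank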
CatL block: blocks human cathepsin L protease activity. P07711. purified cathepsin L, fluorogenic substrate, fluorescence. inhibition, %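 (tested at 10 µM)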. 0.17% of 58,000 active. AID 460; in the data active = inhibition above about 45%;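 note: 0% = enzyme with no compound and 100% = no enzyme blank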
Target sequence (P07711 114-288 limits assumed): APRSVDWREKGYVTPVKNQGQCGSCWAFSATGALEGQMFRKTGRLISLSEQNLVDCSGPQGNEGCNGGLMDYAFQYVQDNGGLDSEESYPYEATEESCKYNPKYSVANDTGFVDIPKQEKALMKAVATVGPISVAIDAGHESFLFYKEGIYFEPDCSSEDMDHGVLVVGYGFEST
Target sequence (P07711 292-333 limits assumed): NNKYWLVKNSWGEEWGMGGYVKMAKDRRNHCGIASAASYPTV
CatB block: blocks human cathepsin B protease activity | purified cathepsin B, fluorogenic substrate, fluorescence | inhibition, %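 (tested at 10 µM)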 | P07858 | 0.1% of 63,000 active; in the data active = inhibition above about 21%;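 note: 0% = enzyme with no compound and 100% = no enzyme blank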
Hsp90 block: displaces geldanamycin probe from tumor Hsp90. NCI-N417 lysate Hsp90, Cy3B-geldanamycin FP displacement. inhibition, % at 30 µM. 0.35% of 64,000 active;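 active = inhibition above 50%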;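 note: 0% = tracer plus lysate wells and 100% = tracer alone without lysate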
CatS block: inhibitors of human cathepsin S; recombinant cathepsin S, AMC dipeptide fluorescence, pooled mixtures; inhibition, %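 (tested at 5 µM per compound within 10-compound mixtures)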; 0.06% of 62,000 active; P25774; in the data active = inhibition above about 32%, passing the limit was not always enough;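 note: 0% = enzyme without compound and 100% = blank without enzyme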
Target sequence (P25774 115-331 limits assumed): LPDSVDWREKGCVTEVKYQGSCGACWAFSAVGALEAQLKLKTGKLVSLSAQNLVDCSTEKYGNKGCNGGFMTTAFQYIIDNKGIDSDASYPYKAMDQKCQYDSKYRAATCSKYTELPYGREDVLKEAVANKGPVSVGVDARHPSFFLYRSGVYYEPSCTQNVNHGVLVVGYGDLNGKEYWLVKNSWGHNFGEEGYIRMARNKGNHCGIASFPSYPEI
* = called active by the depositor; ? = inconclusive; nt = no result given; ! = not confirmed by another sample. In the library only some 0.6% were active in any assay of this set; here they are far more common.

SMILES	CatB mix inh	CatL block	CatB block	Hsp90 block	CatS block
Cn1c(=O)c2c(nc(CN3CCN(C(=O)c4ccco4)CC3)n2CCCc2ccccc2)n(C)c1=O	4	-8	-3	-2	1
O=C(CCn1c(=S)[nH]c2cc3c(cc2c1=O)OCO3)NCCN1CCCC1	0	14	2	-5	-1
O=C(Nc1nc(-c2ccc3c(c2)OCO3)cs1)C1COc2ccccc2O1 (stereo not given)	2	5	3	91*	15
CCOC(=O)c1cnc(SC2CCc3ccccc3C2=O)nc1N (stereo not given)	1	33	7	56*	5
COC(=O)c1cc(Nc2ncnc3c2cnn3-c2ccccc2)cc(C(=O)OC)c1	0	nt	6	-1	23
COc1nc(OC/C(N)=N/O)nc(N2CCOCC2)n1	1	23	9	0	5
Oc1ccc(C2CNCc3sccc32)cc1O (stereo not given)	nt	nt	nt	58*	nt
CCOC(=O)c1cnc2c(Cl)c(Cl)ccc2c1N1CCN(C)CC1	13	10	3	-7	6
CC(C)c1cc(NC(=O)C(C)(C)C)cc(C(C)C)c1O	-5	28	-1	-2	5
COc1ccc(N(CC(=O)NCc2cccc(OC)c2)S(=O)(=O)c2c(C)noc2C)cc1	-1	5	4	0	3
COc1ccccc1NC(=O)CN(c1ccc(C)cc1)S(=O)(=O)c1c(C)n[nH]c1C	5	-3	0	1	1
CCOC(=O)N1CCC(NC(=O)CSCc2nc(-c3sccc3C)oc2C)CC1	3	nt	0	98*	-1
Cn1cc(Cl)c(-c2nc3ccccc3[nH]2)n1	-1	15	-2	-2	1
O=C(c1ccc2ccccc2c1)N1CCN(c2ccc(O)cc2)CC1	2	1	5	92*	13
CN(C)/C=C1\C(=O)c2ccc(N(C)C)nc2CC1c1ccccc1 (stereo not given)	2	-8	-2	2	-7
O=S(=O)(c1cccc(-c2nnco2)c1)N1CCCC1	3	4	3	91*	9
Cn1c(CNc2ccc(Cl)cc2)nc2ccccc21	6	-1	2	-5	-3
COc1ccc(C2CC(=O)C3=C(C2)Nc2ncnn2C3c2ccccc2)cc1 (stereo not given)	5	1	5	91*	12
CCC(CO)Nc1nc(NCc2ccccc2)c2ncn(C(C)C)c2n1 (stereo not given)	nt	nt	nt	-4	nt
Nc1ncnc2c1ncn2[C@@H]1O[C@H](C(=O)NC2CC2)[C@H](O)C1O (stereo not given in full)	nt	nt	nt	1	nt
Cc1ccc(C(=O)N2CCN(c3ccccc3)CC2)cc1C	-3	-5	1	-4	-16
Oc1ccc(N=Cc2ccc(O)c(O)c2)cc1	5	-7	0	93*	-5
O=C(O)CCC(NC(=O)c1ccccc1C(=O)O)C(=O)O (stereo not given)	nt	nt	nt	1	nt
Cc1ccnc(SCCn2c(Br)nc3c2c(=O)n(C)c(=O)n3C)n1	1	22	2	-2	8
CCOc1cccc2cc(-c3csc(NC(=O)CCC(=O)N4CCN(C)CC4)n3)c(=O)oc12	5	-2	0	-4	-2
SMILES	CatB mix inh	CatL block	CatB block	Hsp90 block	CatS block
CC1(C)CCC2=C(O1)c1ccccc1C(=O)C2=O	nt	nt	nt	89*	nt
Oc1cc2c(c(Cl)c1O)CCNCC2c1ccccc1 (stereo not given)	nt	nt	nt	82*	nt
CCCCn1c(NC(C)=O)c(C#N)c2nc3ccccc3nc21	4	-27	-2	-14	13
CCn1c(CSc2nnc(-c3cccnc3)n2-c2ccccc2C)nc2cc(C(=O)O)ccc21	3	3	2	145*	7
CCN(CC)C(=O)CSc1nnc([C@@H](N)Cc2ccccc2)o1	-1	83*	-2	-1	1
CC(C)CCNC(=O)[C@H](CC(C)C)NC(=O)[C@H]1O[C@@H]1C(=O)O	100*	99*	nt	-6	nt
COc1cccc(-c2nnc(NC(=O)c3ccc(S(=O)(=O)N4CC(C)OC(C)C4)cc3)o2)c1 (stereo not given)	-2	-1	4	0	-1
COc1ccc2c3c(cccc13)NN=C2C	3	nt	7	86*	24
CCCCN1CCC(n2c(=O)[nH]c3ccccc32)CC1	nt	nt	nt	-1	nt
COc1ccc(-n2c(Cc3cccn3C)nnc2SCC(=O)NCc2ccccc2Cl)cc1	0	101*	0	-5	0
CCCN(CCC)CCCNC(=O)c1cc2c(=O)n(C)c3ccccc3c2n1C	6	-7	-7	-2	12
COc1ccc(Oc2c(OC)cc(NCCCCCNC(C)C)c3ncccc23)cc1	nt	nt	nt	16	nt
CCn1cc(C(=O)NCc2ccco2)c(=O)c2cc(S(=O)(=O)N3CCCCCC3)ccc21	-2	-2	3	2	-1
O=S(=O)(Cc1ccc(Cl)cc1)Nc1ccc2c(c1)OCO2	-12	19	1	56*	7
Oc1ccc(-c2onc(C(F)(F)F)c2-c2cscn2)c(O)c1	1	7	0	65*	-11
CCN(CC)CCNC(=O)c1cc2c(=O)n(C)c3ccccc3c2n1C	-2	23	8	-1	48*
Nc1nc2nonc2nc1N1CCCCC1	2	17	5	3	2
COc1ccc(-n2nnc3c(SCC(=O)N4CCN(c5ccccc5)CC4)ncnc32)cc1	-3	21	0	-2	-2
COc1ccc(S(=O)(=O)NC(CC(=O)N2CCc3ccccc32)c2ccco2)cc1 (stereo not given)	0	49*	0	3	6
O=C(Nc1ccc(Nc2ccccc2)cc1)C1CC1	-8	7	22*	47	-6
Cc1sc2nc(SCC(=O)c3cc(C)n(CC4CCCO4)c3C)n(C(C)C)c(=O)c2c1C (stereo not given)	2	-4	-4	-9	-4
Cn1c(=O)c(NCCO)c2c3c(cccc31)C(=O)c1ccccc1-2	4	nt	3	135*	-2
CCCCCC(=O)N1CC2(C)CN(C(=O)CCCCC)CC(C)(C1)C2=O	-9	17	1	120*	-8
O=C(CN1CCCN(S(=O)(=O)c2ccc(Br)cc2)CC1)Nc1ccc2c(c1)OCO2	8	51*	-2	-8	3
C=CCN1CCc2c(cc(O)c(O)c2Cl)C(c2ccccc2)C1 (stereo not given)	nt	nt	nt	76*	nt
SMILES	CatB mix inh	CatL block	CatB block	Hsp90 block	CatS block
CCOc1cc(C(=O)NC(C)c2ccncc2)cc(OCC)c1OCC (stereo not given)	0	10	5	-10	-6
CCOC(=O)C1=C(C)NC(C)=C(C(=O)OC)C1c1cccc(Cl)c1Cl (stereo not given)	-8	3	34*	-5	-2
CCC(NC(C)C)C(O)c1ccc(O)c(O)c1 (stereo not given)	4	7	7	59*!	-3
O=C(O)CSc1ccccn1	-3	-2	9	-1	-6
O=C(CSc1nnc(-c2ccco2)c(-c2ccco2)n1)Nc1ccccc1	?	31	57*	-2	15
C=CCn1c(NC(=O)c2ccccc2)c(C#N)c2nc3ccccc3nc21	8	-11	-3	63*	-4
